From PubChem BioAssay
T cruzi growth-1: inhibitors of T. cruzi proliferation; hit rate 5.9% among 77,000; inhibition, % at 8.34 µM; AID 624255; T. cruzi beta-gal in NIH3T3, GalScreen luminescence, 90 h;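 active means mean inhibition above about 93%, with at least 55% of replicates each passing it, limit read from the data, passing the limit was not always enough; inconclusive means only one of those two conditions holds; inactive means neither condition holds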
C diff growth: blocks growth of Clostridium difficile; hit rate 0.25% among 86,000; growth activity, negative = inhibition, % at 16 µg/mL (by protocol); Clostridium difficile clinical isolate growth, OD600, 24 h; hits give low values;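 active means mean growth activity at or below -80% and every replicate also at or below -80%; inconclusive means mean at or below -80% but some replicate above -80%; inactive means mean growth activity above -80%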;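 further: 0% = DMSO wells and -100% = levofloxacin 16 µg/mL wells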
T cruzi growth-2: blocks T. cruzi growth in NIH3T3 host cells; shares compounds with T cruzi growth-1; T. cruzi beta-gal in NIH3T3, GalScreen luminescence, 90 h; inhibition, % at 8.35 µM; hit rate 72% among 5,600; AID 651739;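 active means mean replicate inhibition above about 95% and at least 55% of replicates individually reaching it, limit read from the data; inconclusive means only one of the two criteria is met; inactive means neither criterion is met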
T cruzi growth-3: Trypanosoma cruzi proliferation inhibition. shares compounds with T cruzi growth-1. T. cruzi beta-gal in NIH3T3, GalScreen luminescence, 90 h. inhibition, % at 2.09 µM. hit rate 21% among 5,600. AID 651740;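 active means mean inhibition above about 95%, with at least 55% of replicates also reaching it, limit read from the data; inconclusive means meets just one of the two conditions; inactive means meets neither condition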;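 further: plate controls were neutral control median for no effect and positive control median for full effect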
NIH3T3 tox: NIH/3T3 (mouse) viability loss; NIH/3T3 viability, CellTiter-Glo ATP luminescence, 90 h; hit rate 14% among 5,600; cytotoxicity (signal decrease), % at 8.35 µM; shares compounds with T cruzi growth-1;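 active means mean signal decrease across replicates above about 35% based on untreated-well scatter, with enough replicates individually passing, limit read from the data; inconclusive means no rule stated though some were filed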;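 further: 0% = median of neutral control wells and 100% = median of positive control wells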
NIH3T3 tox 2: NIH/3T3 (mouse) viability loss; shares compounds with T cruzi growth-1; NIH/3T3 viability, CellTiter-Glo ATP luminescence, 90 h; inhibition, % at 24.9 µM; hit rate 56% among 5,600;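 active means mean loss of cell viability signal at or above a set limit, and enough replicates individually reaching it; inconclusive means meets only the mean limit or only the replicate share; inactive means meets neither condition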;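 further: 0% = median of neutral control wells and 100% = median of positive control wells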
Active calls of the source: *; ? = inconclusive; nt = not tested or not shown. Only a selection was taken, and hits are over-represented in it overall.

SMILES	T cruzi growth-1	C diff growth	T cruzi growth-2	T cruzi growth-3	NIH3T3 tox	NIH3T3 tox 2
CC(C)CC#Cc1ccc2c(c1)O[C@H](CN(C)C(=O)NC(C)C)[C@@H](C)CN([C@@H](C)CO)S2(=O)=O	70	nt	nt	nt	nt	nt
COc1ccccc1C#Cc1ccc2c(c1)[C@H]1[C@H](CCN1S(=O)(=O)c1cccc(C)c1)[C@H](CO)N2	nt	36	nt	nt	nt	nt
C[C@H]1CN([C@@H](C)CO)C(=O)Cc2cc(NC(=O)Nc3ccc4c(c3)OCO4)ccc2O[C@H]1CN(C)S(=O)(=O)c1cn(C)cn1	-4	-3	nt	nt	nt	nt
O=C(C[C@H]1CC[C@@H]2[C@H](COC[C@H](O)CN2Cc2ccc(Cl)cc2)O1)Nc1nccs1	22	-5	nt	nt	nt	nt
COc1cccc(C#Cc2ccc3c(c2)O[C@@H](CN(C)C(=O)c2ccccn2)[C@@H](C)CN([C@H](C)CO)S3(=O)=O)c1	?	-3	nt	nt	nt	nt
C[C@@H]1CN([C@H](C)CO)C(=O)Cc2cc(NC(=O)C3CCCCC3)ccc2O[C@@H]1CN(C)Cc1ccc(-c2ccccc2)cc1	47	-6	nt	nt	nt	nt
O=C(Nc1cccc(F)c1)N[C@H]1CC[C@@H](CCNS(=O)(=O)c2cccc(Cl)c2)O[C@@H]1CO	16	nt	nt	nt	nt	nt
N#C[C@H]1[C@@H](c2ccc(-c3ccccc3)cc2)[C@H](CO)N1C(=O)Cc1ccccc1	104*	12	110*	56	31	31*
CC(=O)N1[C@@H]2c3cccc(=O)n3C[C@H]1[C@H](CO)[C@H]2C(=O)N[C@H](C)c1ccccc1	nt	-6	nt	nt	nt	nt
CC(C)CC#Cc1ccc2c(c1)O[C@H](CN(C)C(=O)CN(C)C)[C@@H](C)CN([C@H](C)CO)S2(=O)=O	42	-10	nt	nt	nt	nt
C[C@@H]1CCCCO[C@H](CN(C)C(=O)Nc2cccc3ccccc23)[C@H](C)CN([C@@H](C)CO)C(=O)c2cc(NS(=O)(=O)c3ccc(Cl)cc3)ccc2O1	99*	1	104*	102*	-12	-3
COCC(=O)Nc1ccc2c(c1)C(=O)N(C)[C@H]1CC[C@H](CC(=O)Nc3ccccc3)O[C@@H]1CO2	28	-1	nt	nt	nt	nt
CCC(=O)N(C)C[C@H]1Oc2cc(Br)ccc2S(=O)(=O)N([C@@H](C)CO)C[C@@H]1C	nt	1	nt	nt	nt	nt
C[C@H](CO)N1C[C@H](C)[C@H](CN(C)S(=O)(=O)c2ccc(C#N)cc2)Oc2ncc(-c3cccc(C(F)(F)F)c3)cc2C1=O	27	3	nt	nt	nt	nt
C[C@H](O)C#Cc1ccc([C@H]2[C@@H](CO)N3CCCCN(S(=O)(=O)c4ccccc4)C[C@@H]23)cc1	90	-1	nt	nt	nt	nt
CC(C)CC#Cc1ccc([C@H]2[C@@H](CO)N3C(=O)CN(C(=O)Cc4cccnc4)C[C@H]23)cc1	nt	46	nt	nt	nt	nt
Cc1cccc(-c2ccc([C@@H]3[C@H]4CN(C(=O)c5cccnc5)CCCCN4[C@H]3CO)cc2)c1	104*	-1	73	30	11	42*
Cc1ccc(-c2cnc3c(c2)C(=O)N([C@H](C)CO)C[C@@H](C)[C@@H](CN(C)C(=O)c2ccccc2)O3)cc1	48	-3	nt	nt	nt	nt
COc1ccccc1-c1ccccc1[C@H]1[C@H](C#N)N(C(=O)C2CC2)[C@H]1CO	nt	-10	nt	nt	nt	nt
CC(C)CC#Cc1ccc2c(c1)O[C@H](CN(C)Cc1ccccc1F)[C@H](C)CN([C@H](C)CO)S2(=O)=O	?	nt	98*	113*	-9	105*
CCCN(C)C[C@@H]1Oc2ncc(C#CCC(C)C)cc2C(=O)N([C@H](C)CO)C[C@H]1C	nt	0	nt	nt	nt	nt
CN1C(=O)c2cc(NC(=O)C3CCCC3)ccc2OC[C@@H]2O[C@@H](CC(=O)Nc3ccccc3)CC[C@H]21	-18	2	nt	nt	nt	nt
C[C@@H]1CN([C@H](C)CO)C(=O)c2cccc(NC(=O)NC3CCCCC3)c2O[C@@H]1CN(C)Cc1ccccc1	-67	7	nt	nt	nt	nt
CCNC(=O)C[C@@H]1CC[C@@H]2[C@@H](COc3ccc(NC(=O)c4ccccc4)cc3C(=O)N2C)O1	-34	3	nt	nt	nt	nt
C[C@H]1CN([C@@H](C)CO)S(=O)(=O)c2ccc(-c3ccccc3F)cc2O[C@H]1CN(C)Cc1cccnc1	95*	2	99*	84	67*	49*
SMILES	T cruzi growth-1	C diff growth	T cruzi growth-2	T cruzi growth-3	NIH3T3 tox	NIH3T3 tox 2
OC[C@@H]1[C@@H](c2ccc(/C=C/c3ccccc3)cc2)[C@@H]2CN(Cc3cccnc3)CCCCN12	?	5	104*	80	46*	103*
COc1cccc(S(=O)(=O)Nc2ccc3c(c2)OC[C@@H](C)N(Cc2cc(F)ccc2F)C[C@@H](C)[C@H](OC)CN(C)C3=O)c1	102*	nt	107*	47	-16	-23
C[C@H](CO)N1C[C@H](C)[C@H](CN(C)Cc2cccc(C(F)(F)F)c2)Oc2ncc(C#CCN(C)C)cc2C1=O	-4	18	nt	nt	nt	nt
Cc1ccc(S(=O)(=O)N(C)C[C@H]2Oc3cc(C#CC4CCCC4)ccc3S(=O)(=O)N([C@@H](C)CO)C[C@H]2C)cc1	123*	8	94	111*	22	46*
C[C@H]1CN([C@@H](C)CO)C(=O)c2cc(NC(=O)c3ccncc3)ccc2O[C@H]1CN(C)Cc1ccc(C(F)(F)F)cc1	69	4	nt	nt	nt	nt
C[C@H]1CN([C@@H](C)CO)S(=O)(=O)c2ccc(-c3ccncc3)cc2O[C@@H]1CN(C)S(=O)(=O)c1ccccc1F	nt	4	nt	nt	nt	nt
C[C@@H]1CCCCO[C@H](CN(C)Cc2ccc(C(F)(F)F)cc2)[C@@H](C)CN([C@@H](C)CO)C(=O)c2cc(NC(=O)Nc3ccc(F)cc3)ccc2O1	93	nt	nt	nt	nt	nt
N#Cc1ccc(-c2ccc([C@H]3[C@@H](CO)N4CCCCN(S(=O)(=O)c5ccccc5)C[C@@H]34)cc2)cc1	96*	10	107*	38	-12	11
CCc1cnc(N2[C@H](CO)[C@@H](c3ccc(-c4cccc(F)c4)cc3)[C@@H]2C#N)s1	85	18	nt	nt	nt	nt
CC(=O)N1[C@@H]2Cn3c(cccc3=O)[C@H]1[C@@H](C(=O)NCC1CCCCC1)[C@@H]2CO	4	7	nt	nt	nt	nt
CC(C)C#Cc1ccc2c(c1)O[C@H](CN(C)Cc1cccnc1)[C@@H](C)CN([C@H](C)CO)S2(=O)=O	107*	2	108*	104*	-21	102*
CN(C)C(=O)c1cccc(-c2ccc3c(c2)[C@@H]2[C@@H](CCN2C(=O)c2ccccc2F)[C@@H](CO)N3)c1	106*	-3	100*	68	12	16
